# Where “and” joins values, the source holds several entries; their conditions need not be identical. Equal values may be shown once. The whole screen tested about 5,500 compounds, of which about 2,000 (36%) were called active. Not shown: some 18% with an inconclusive outcome. Cut-off read from the data, not from the text of the source: active = normalized growth mostly below about 0.91 (no sharp cut-off); inconclusive = no clear call, values can overlap the other calls; inactive = mostly above about 0.92. The list shows a part of the results.
# Experiment: chemical genetic growth profiling, strain panel (AID 1159580);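 note: tested at 20 µM; growth read once vehicle control cultures reached saturation at 30 °C; 1 = growth at the plate median or of vehicle wells; lower values mean less growth of the strain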
# Details: S. cerevisiae deletion strains, growth OD
# [1] = locus YAR019C, strain CDC15, stronger effect = lower value
# [2] = locus YBL105C, strain PKC1, stronger effect = lower value
# [3] = locus YBR135W, strain CKS1, stronger effect = lower value
# [4] = locus YBR136W, strain MEC1, stronger effect = lower value
# [5] = locus YBR160W, strain CDC28, stronger effect = lower value
# [6] = locus YDL017W, strain CDC7, stronger effect = lower value
# [7] = locus YDL028C, strain MPS1, stronger effect = lower value
# [8] = locus YDL101C, strain DUN1, stronger effect = lower value
# [9] = locus YDL108W, strain KIN28, stronger effect = lower value
# [10] = locus YDL132W, strain cdc53, stronger effect = lower value
# [11] = locus YDL214C, strain PRR2, stronger effect = lower value
# [12] = locus YDR052C, strain DBF4, stronger effect = lower value
# [13] = locus YDR054C, strain cdc34, stronger effect = lower value
# [14] = locus YDR226W, strain ADK1, stronger effect = lower value
# [15] = locus YDR477W, strain SNF1, stronger effect = lower value
# [16] = locus YER123W, strain YCK3, stronger effect = lower value
# [17] = locus YER133W, strain GLC7, stronger effect = lower value
# [18] = locus YFL009W, strain cdc4, stronger effect = lower value
# [19] = locus YFL029C, strain CAK1, stronger effect = lower value
# [20] = locus YFR003C, strain YPI1, stronger effect = lower value
# [21] = locus YFR019W, strain FAB1, stronger effect = lower value
# [22] = locus YFR028C, strain CDC14, stronger effect = lower value
# [23] = locus YGR040W, strain KSS1, stronger effect = lower value
# [24] = locus YGR052W, strain FMP48, stronger effect = lower value
# [25] = locus YGR092W, strain DBF2, stronger effect = lower value
# [26] = locus YHR030C, strain SLT2, stronger effect = lower value
# [27] = locus YHR079C, strain IRE1, stronger effect = lower value
# [28] = locus YHR082C, strain KSP1, stronger effect = lower value
# [29] = locus YHR205W, strain SCH9, stronger effect = lower value
# [30] = locus YIL147C, strain SLN1, stronger effect = lower value
# [31] = locus YJL095W, strain BCK1, stronger effect = lower value
# [32] = locus YJL128C, strain PBS2, stronger effect = lower value
# [33] = locus YJL157C, strain FAR1, stronger effect = lower value
# [34] = locus YJR016C, strain ILV3, stronger effect = lower value
# [35] = locus YJR066W, strain TOR1 (second series), stronger effect = lower value
# [36] = locus YJR066W, strain TOR1, stronger effect = lower value
# [37] = locus YKL048C, strain ELM1, stronger effect = lower value
# [38] = locus YKL067W, strain YNK1, stronger effect = lower value
# [39] = locus YKL101W, strain HSL1, stronger effect = lower value
# [40] = locus YKL193C, strain SDS22, stronger effect = lower value
# [41] = locus YKL203C, strain TOR2, stronger effect = lower value
# [42] = locus YLR113W, strain HOG1, stronger effect = lower value
# [43] = locus YLR133W, strain CKI1, stronger effect = lower value
# [44] = locus YLR403W, strain SFP1, stronger effect = lower value
# [45] = locus YML070W, strain DAK1, stronger effect = lower value
# [46] = locus YMR001C, strain CDC5, stronger effect = lower value
# [47] = locus YMR205C, strain PFK2 (second series), stronger effect = lower value
# [48] = locus YMR277W, strain FCP1, stronger effect = lower value
# [49] = locus YNL006W, strain LST8, stronger effect = lower value
# [50] = locus YNL020C, strain ARK1, stronger effect = lower value
# [51] = locus YNL161W, strain CBK1, stronger effect = lower value
# [52] = locus YNL183C, strain NPR1, stronger effect = lower value
# [53] = locus YNL207W, strain RIO2, stronger effect = lower value
# [54] = locus YNL222W, strain SSU72, stronger effect = lower value
# [55] = locus YNL307C, strain MCK1 (second series), stronger effect = lower value
# [56] = locus YOL078W, strain AVO1, stronger effect = lower value
# [57] = locus YOL136C, strain PFK27, stronger effect = lower value
# [58] = locus YOR061W, strain CKA2, stronger effect = lower value
# [59] = locus YOR119C, strain RIO1, stronger effect = lower value
# [60] = locus YOR231W, strain MKK1, stronger effect = lower value
# [61] = locus YOR329C, strain SCD5, stronger effect = lower value
# [62] = locus YPL031C, strain PHO85, stronger effect = lower value
# [63] = locus YPL153C, strain RAD53, stronger effect = lower value
# [64] = locus YPL204W, strain HRR25, stronger effect = lower value
# [65] = locus YPL209C, strain IPL1, stronger effect = lower value
# [66] = locus YPL256C, strain CLN2, stronger effect = lower value
# [67] = locus YPR025C, strain CCL1, stronger effect = lower value
# [68] = locus YPR106W, strain ISR1, stronger effect = lower value
# [69] = locus YPR111W, strain DBF20, stronger effect = lower value
# [70] = strain NNK1, stronger effect = lower value
# [71] = strain TSCII, stronger effect = lower value
smiles,measurement,setting,value
CCCc1nc(-c2ccccn2)[nH]c(=O)c1CC1CC1,normalized growth,"locus YAL013W, strain DEP1, stronger effect = lower value",0.861 (active)
same,normalized growth,[1],0.947 (inactive)
same,normalized growth,[2],0.955 (inactive)
same,normalized growth,[3],0.955 (inactive)
same,normalized growth,[4],0.952 (inactive)
same,normalized growth,[5],0.96 (inactive)
same,normalized growth,"locus YBR229C, strain ROT2, stronger effect = lower value",0.727 (active)
same,normalized growth,[6],0.956 (inactive)
same,normalized growth,[7],0.937 (inactive)
same,normalized growth,[8],0.948 (inactive) and 0.899 (active)
same,normalized growth,[9],0.956 (inactive)
same,normalized growth,[10],0.948 (inactive)
same,normalized growth,"locus YDL134C, strain PPH21, stronger effect = lower value",0.862 (active)
same,normalized growth,[11],0.944 (inactive)
same,normalized growth,[12],0.962 (inactive)
same,normalized growth,[13],0.93 (inactive)
same,normalized growth,[14],0.954 (inactive)
same,normalized growth,[15],0.945 (inactive)
same,normalized growth,"locus YEL061C, strain CIN8, stronger effect = lower value",0.611 (active)
same,normalized growth,[16],0.903 (inactive)
same,normalized growth,[17],0.952 (inactive)
same,normalized growth,[18],0.942 (inactive)
same,normalized growth,[19],0.935 (inactive)
same,normalized growth,[20],0.958 (inactive)
same,normalized growth,[21],0.968 (inactive)
same,normalized growth,[22],0.96 (inactive)
same,normalized growth,[23],0.936 (inactive)
same,normalized growth,[24],1.01 (inactive)
same,normalized growth,"locus YGR078C, strain PAC10, stronger effect = lower value",0.842 (active)
same,normalized growth,[25],0.865 (inactive)
same,normalized growth,"locus YGR229C, strain SMI1, stronger effect = lower value",0.886 (active)
same,normalized growth,[26],0.292 (active) and 0.919 (inactive)
same,normalized growth,[27],0.853 (inactive)
same,normalized growth,[28],0.968 (inactive)
same,normalized growth,"locus YHR087W, strain rtc3, stronger effect = lower value",0.754 (active)
same,normalized growth,[29],0.98 (inactive)
same,normalized growth,[30],0.945 (inactive)
same,normalized growth,[31],0.915 (inactive)
same,normalized growth,[32],0.96 (inactive)
same,normalized growth,[33],0.928 (inactive)
same,normalized growth,"locus YJL187C, strain SWE1, stronger effect = lower value",0.829 (active)
same,normalized growth,[34],0.953 (inactive)
same,normalized growth,"locus YJR043C, strain POL32, stronger effect = lower value",0.923 (inactive)
same,normalized growth,[35],0.849 (inactive)
same,normalized growth,[36],0.887 (inactive)
same,normalized growth,"locus YJR075W, strain HOC1, stronger effect = lower value",0.879 (active)
same,normalized growth,[37],0.956 (inactive)
same,normalized growth,[38],0.954 (inactive)
same,normalized growth,[39],0.933 (inactive)
same,normalized growth,"locus YKL190W, strain CNB1, stronger effect = lower value",0.698 (active)
same,normalized growth,[40],0.952 (inactive)
same,normalized growth,[41],0.98 (inactive)
same,normalized growth,"locus YLR039C, strain RIC1, stronger effect = lower value",0.489 (active)
same,normalized growth,"locus YLR058C, strain SHM2 (second series), stronger effect = lower value",0.938 (inactive)
same,normalized growth,"locus YLR085C, strain ARP6, stronger effect = lower value",0.218 (active)
same,normalized growth,[42],0.88 (inactive)
same,normalized growth,[43],0.938 (inactive)
same,normalized growth,"locus YLR262C, strain YPT6, stronger effect = lower value",0.757 (active)
same,normalized growth,[44],0.94 (inactive)
same,normalized growth,[45],0.959 (inactive)
same,normalized growth,"locus YML094W, strain GIM5, stronger effect = lower value",0.534 (active)
same,normalized growth,[46],0.949 (inactive)
same,normalized growth,[47],0.939 (inactive)
same,normalized growth,"locus YMR219W, strain ESC1, stronger effect = lower value",0.916 (active)
same,normalized growth,"locus YMR263W, strain SAP30, stronger effect = lower value",0.889 (active)
same,normalized growth,[48],0.953 (inactive)
same,normalized growth,"locus YMR307W, strain GAS1, stronger effect = lower value",0.386 (active)
same,normalized growth,[49],0.966 (inactive)
same,normalized growth,[50],0.937 (inactive)
same,normalized growth,"locus YNL128W, strain TEP1, stronger effect = lower value",0.869 (active)
same,normalized growth,"locus YNL153C, strain GIM3, stronger effect = lower value",0.84 (active)
same,normalized growth,[51],0.957 (inactive)
same,normalized growth,[52],0.93 (inactive)
same,normalized growth,[53],0.94 (inactive)
same,normalized growth,[54],0.959 (inactive)
same,normalized growth,"locus YNL298W, strain CLA4 (second series), stronger effect = lower value",0.601 (active)
same,normalized growth,[55],0.937 (inactive)
same,normalized growth,"locus YNL322C, strain KRE1, stronger effect = lower value",0.975 (inactive)
same,normalized growth,"locus YNR030W, strain Alg12, stronger effect = lower value",0.498 (active)
same,normalized growth,[56],0.951 (inactive)
same,normalized growth,[57],0.959 (inactive)
same,normalized growth,[58],0.925 (inactive)
same,normalized growth,[59],0.937 (inactive)
same,normalized growth,[60],0.881 (inactive)
same,normalized growth,[61],0.952 (inactive)
same,normalized growth,[62],0.941 (inactive)
same,normalized growth,"locus YPL055C, strain LGE1, stronger effect = lower value",0.738 (active)
same,normalized growth,[63],0.926 (inactive)
same,normalized growth,[64],0.927 (inactive)
same,normalized growth,[65],0.958 (inactive)
same,normalized growth,"locus YPL241C, strain CIN2, stronger effect = lower value",0.648 (active)
same,normalized growth,[66],0.9 (inactive)
same,normalized growth,[67],0.949 (inactive)
same,normalized growth,[68],0.979 (inactive)
same,normalized growth,[69],0.973 (inactive)
same,normalized growth,"locus YPR135W, strain CTF4, stronger effect = lower value",0.413 (active)
same,normalized growth,[70],0.962 (inactive)
same,normalized growth,[71],0.949 (inactive)
C=CCc1c(CCC)nc(-c2ccccn2)[nH]c1=O,normalized growth,[1],0.931 (inactive)
same,normalized growth,[2],0.945 (inactive)
same,normalized growth,[3],0.95 (inactive)
same,normalized growth,[4],0.933 (inactive)
same,normalized growth,[5],0.947 (inactive)
same,normalized growth,[6],0.931 (inactive)
same,normalized growth,[7],0.931 (inactive)
same,normalized growth,[8],0.945 (inactive)
same,normalized growth,[9],0.937 (inactive)
same,normalized growth,[10],0.936 (inactive)
same,normalized growth,[11],0.893 (inactive)
same,normalized growth,[12],0.955 (inactive)
same,normalized growth,[13],0.916 (inactive)
same,normalized growth,[14],0.94 (inactive)
same,normalized growth,[15],0.891 (inactive)
same,normalized growth,[16],0.772 (inactive)
same,normalized growth,[17],0.912 (inactive)
same,normalized growth,[18],0.928 (inactive)
same,normalized growth,[19],0.92 (inactive)
same,normalized growth,[20],0.952 (inactive)
same,normalized growth,[21],0.939 (inactive)
same,normalized growth,[22],0.945 (inactive)
same,normalized growth,[23],0.893 (inactive)
same,normalized growth,[24],0.904 (inactive)
same,normalized growth,[25],0.752 (inactive)
same,normalized growth,[26],0.875 (inactive)
same,normalized growth,[27],0.701 (inactive)
same,normalized growth,[28],0.883 (inactive)
same,normalized growth,[29],0.983 (inactive)
same,normalized growth,[30],0.931 (inactive)
same,normalized growth,[31],0.784 (inactive)
same,normalized growth,[32],0.96 (inactive)
same,normalized growth,[33],0.867 (inactive)
same,normalized growth,[34],0.94 (inactive)
same,normalized growth,[35],0.767 (inactive)
same,normalized growth,[36],0.748 (inactive)
same,normalized growth,[37],0.966 (inactive)
same,normalized growth,[38],0.902 (inactive)
same,normalized growth,[39],0.896 (inactive)
same,normalized growth,[40],0.936 (inactive)
same,normalized growth,[41],0.926 (inactive)
same,normalized growth,[42],0.733 (active)
same,normalized growth,[43],0.886 (inactive)
same,normalized growth,[44],0.892 (inactive)
same,normalized growth,[45],0.884 (inactive)
same,normalized growth,[46],0.937 (inactive)
same,normalized growth,[47],0.901 (inactive)
same,normalized growth,[48],0.944 (inactive)
same,normalized growth,[49],0.943 (inactive)
same,normalized growth,[50],0.877 (inactive)
same,normalized growth,[51],0.945 (inactive)
same,normalized growth,[52],0.825 (inactive)
same,normalized growth,[53],0.924 (inactive)
same,normalized growth,[54],0.945 (inactive)
same,normalized growth,[55],0.84 (inactive)
same,normalized growth,[56],0.933 (inactive)
same,normalized growth,[57],0.883 (inactive)
same,normalized growth,[58],0.877 (inactive)
same,normalized growth,[59],0.905 (inactive)
same,normalized growth,[60],0.73 (inactive)
same,normalized growth,[61],0.941 (inactive)
same,normalized growth,[62],0.891 (inactive)
same,normalized growth,[63],0.864 (inactive)
same,normalized growth,[64],0.856 (inactive)
same,normalized growth,[65],0.94 (inactive)
same,normalized growth,[66],0.823 (active)
same,normalized growth,[67],0.945 (inactive)
same,normalized growth,[68],0.944 (inactive)
same,normalized growth,[69],0.954 (inactive)
same,normalized growth,[70],0.945 (inactive)
same,normalized growth,[71],0.929 (inactive)

# Reference: PubChem BioAssay AID1159580 (chemical genetic matrix, 2015)
